# Measurements as given in PubChem BioAssay.
# The source made the active and inactive calls.
# Experiment: plasmodial surface anion channel blockers, osmotic lysis – cell-based, P. falciparum Indochina, OD700, 2 h, primary screen (AID 1155);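 also: lysis reports solute entry through the parasite surface anion channel PSAC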
# Conditions: P. falciparum Indochina infected erythrocytes, higher = more signal, called active from +8 up or from −8 down
row,Structure (SMILES),z-score
1,[N-]=[N+]=NCc1ccccc1C[C@@]1(C(=O)NCCN2CCOCC2)N=C(c2ccc(OCCCO)cc2)O[C@@H]1c1ccccc1,11.7 (active)
2,COC(=O)C1(CC(C)C)C=C2C(=C(C)C(=O)C2C)CN1 (stereo unspecified),-0.161 (inactive)
3,COC(=O)C(CC#Cc1ccc2c(c1)[C@]1(C(=O)N2)[C@H](c2ccc(OCCO)cc2)N2[C@H](c3ccccc3)[C@H](c3ccccc3)OC(=O)[C@H]2[C@@H]1C(N)=O)C(=O)OC,1.36 (inactive)
4,CCCN1C(=O)[C@@]2(c3ccc([N+](=O)[O-])cc3)CC(=O)N(C3CCCCC3)[C@@H]2c2ccc(CO)cc21,0.636 (inactive)
5,C=CCNC(=O)[C@H]1[C@@H]2C(=O)O[C@@H](c3ccccc3)[C@@H](c3ccccc3)N2[C@@H](c2ccc(OCCO)cc2)[C@]12C(=O)N(C(=O)OCCOC)c1ccc(C#CCC(C(=O)OC)C(=O)OC)cc12,1.28 (inactive)
6,C=CCOC(=O)[C@H]1[C@@H]2C(=O)O[C@@H](c3ccccc3)[C@@H](c3ccccc3)N2[C@@H](c2ccc(OCCOC(=O)[C@H]3C[C@H]4C(=O)NCC(=O)N4[C@H]3c3ccc(O)cc3)cc2)[C@]12C(=O)Nc1ccccc12,1.3 (inactive)
7,COc1ccc(C(=O)Nc2ccc(CN3C(=O)[C@@]4(O[C@@H](CC(=O)N(CCO)Cc5ccccc5)[C@H]([Si](C)(C)c5ccc(OC)cc5)[C@H]4C)c4ccccc43)cc2)cc1,2.82 (inactive)
8,CCOC(=O)C1=CCC(c2ccncc2)N(S(=O)(=O)c2ccc(C)cc2)C1 (stereo unspecified),1.29 (inactive)
9,O=C1O[C@H](c2ccccc2)[C@H](c2ccccc2)N2[C@H]1[C@@H](C(=O)O)[C@]1(C(=O)Nc3ccc(C#CC4(O)CCCCCC4)cc31)[C@H]2c1ccccc1OCCO,-0.922 (inactive)
10,O=C1O[C@H](c2ccccc2)[C@H](c2ccccc2)N2[C@H]1[C@@H](C(=O)O)[C@]1(C(=O)Nc3ccccc31)[C@H]2c1ccc(OCCO)cc1,0.173 (inactive)
11,CCCCCCc1nc(-c2ccc(OC)nc2)c(C)c2c1[Si](C(C)C)(C(C)C)OC2,-0.0075 (inactive)
12,COC(=O)Cn1c(C(=O)N(C)C)cc2c1C[C@H]1CN(C(=O)c3ccccc3)[C@@](Cc3ccccc3)(C(=O)OC)[C@@H]21,-0.734 (inactive)
13,COc1ccc([Si](C)(C)[C@H]2[C@H](CC(=O)N3CCC[C@H]3CO)O[C@@]3(C(=O)N(C)c4ccccc43)[C@@H]2C)cc1,0.225 (inactive)
14,C=CC[C@H](OC(=O)Nc1ccc(SC)cc1)c1ccc(O)c(F)c1,4.93 (inactive)
15,Cc1ccc(S(=O)(=O)N2[C@@H](c3ccccc3)C(C(=O)O)=CC[C@H]2c2ccc(F)cc2)cc1,0.706 (inactive)
16,COC(=O)C(CC#Cc1ccc2c(c1)[C@]1(C(=O)N2)[C@H](C(N)=O)[C@H]2C(=O)O[C@H](c3ccccc3)[C@H](c3ccccc3)N2[C@@H]1c1ccccc1OCCO)C(=O)OC,3.83 (inactive)
17,O=C1OC[C@@H](c2ccccc2)n2cc(/C=C/c3ccccc3)cc21,0.408 (inactive)
18,CN1C(=O)C2C(C1=O)C1C=C(CCCO)C2C(C2CC2)N1C (stereo unspecified),-0.72 (inactive)
19,COC(=O)[C@@]1(Cc2ccc(F)cc2)[C@H]2c3cc(C(=O)N(C)C)n(Cc4cccc5ccccc45)c3C[C@H]2CN1C(=O)c1ccccc1,1.29 (inactive)
20,C[N+](C)(C)CCCC[C@@H]1NC(=O)[C@H]2C[C@@H](C(=O)O)[C@@H](c3ccc(O)cc3)N2C1=O,1.17 (inactive)
21,C=CCN1C(=O)[C@]2(O[C@H](CCO)[C@@H]([Si](C)(C)c3ccc(OC)cc3)[C@@H]2C)c2cc(N3C(=O)c4ccccc4Oc4ccccc43)ccc21,2.82 (inactive)
22,COc1cc2c(cc1OC)CN(C(=O)[C@@H]1[C@H]3C(=O)O[C@H](c4ccccc4)[C@H](c4ccccc4)N3[C@H](c3ccc(O)cc3)[C@@]13C(=O)Nc1ccc(C#CC4=CCCCC4)cc13)CC2,0.925 (inactive)
23,COc1ccc([Si](C)(C)[C@@H]2[C@@H](CC(=O)N3CCC[C@H]3CO)O[C@]3(C(=O)N(Cc4cccc(N5C(=O)c6cccc7cccc5c67)c4)c4ccccc43)[C@H]2C)cc1,-0.263 (inactive)
24,O=C1O[C@@H](c2ccccc2)[C@@H](c2ccccc2)N2[C@@H](c3ccccc3OCCO)[C@]3(C(=O)Nc4ccc(C#CC5(O)CCCCCC5)cc43)[C@@H](C(=O)N3CCCCCCC3)[C@H]12,-0.256 (inactive)
25,COc1ccc(NN2C(C(O)c3ccccc3)C=CC3C(=O)N(C4CCCCC4)C(=O)C32)cc1 (stereo unspecified),2.25 (inactive)
26,COC(=O)[C@@]1(Cc2ccc(F)cc2)[C@H]2c3cc(C(=O)N4CCCC4)n(C[C@H](O)CO)c3C[C@H]2CN1C(=O)c1ccccc1,0.542 (inactive)
